Results as given in PubChem BioAssay (NCATS).
Inconclusive results are not listed. A call without a number means that no potency is given here. Active and inactive are the calls of the source. Calls come from the whole dose curve; as a rule, active = well fitted curve in the direction sought with a large enough effect; inconclusive = small, poorly fitted or top-dose-only effect, or another doubt; inactive = no such curve, though single readings can be large; an effect the other way counts as inactive or inconclusive.

Columns and labels:
[1] = Cell Viability - LYMP1-003 - Assay at 40 hr (AID 964); note: nearly all actives have a fitted effect of over 60% in size; note: potency is the fitted concentration of half-maximal effect
Outline: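 Human lymphoblastoid LYMP1-003 cells, 2500/well in complete medium, rested 5 hr at 37 C, then exposed to compounds for 40 hr at 37 C. Viability read as intracellular ATP by CellTiter-Glo luminescence; AC50 from Hill fits of concentration-response data.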

[2] = Cell Viability - LYMP2-003 (AID 965);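 note: cells exposed to compounds for 24 h before reading; nearly all actives have a fitted effect of over 50% in size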
Outline: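 qHTS, human lymphoblastoid line, 2500 cells/well, complete medium. 24 h drug, 37 C. ATP-based luminescent readout; Hill-fit AC50.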

[3] = Cell Viability - LYMP2-004 (AID 966); note: nearly all actives have a fitted effect of over 65% in size
Outline: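 Human lymphoblastoid cells (2500/well) in complete medium were treated with compounds for 24 hr at 37 C, then intracellular ATP was measured by CellTiter-Glo luminescence. AC50 values came from Hill-equation fits of concentration-response data.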

[4] = Cell Viability - LYMP2-005 (AID 967); note: series mostly up to about 92 µM
Outline: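 Luciferase-based ATP quantitation served as the viability measure in human lymphoblastoid LYMP2-005 cells exposed to test compounds for 24 h at 37 C in complete culture medium. Potency (AC50) was obtained by fitting concentration-response curves with the Hill equation.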

[5] = Cell Viability - LYMP2-009 (AID 968); note: series mostly up to about 92 µM; nearly all actives have a fitted effect of over 55% in size
[6] = Cell Viability - LYMP2-011 (AID 969); note: nearly all actives have a fitted effect of over 60% in size
Outline: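 Human lymphoblastoid cells (2500/well) were plated in complete medium, preincubated 5 hr at 37 C, then exposed to compounds for 24 hr at 37 C. Intracellular ATP was read by CellTiter-Glo luminescence, and AC50 came from Hill-equation concentration-response fits.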

[7] = Cell Viability - LYMP2-013 (AID 970); note: series mostly up to about 92 µM; nearly all actives have a fitted effect of over 55% in size
Outline: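 Human lymphoblastoid cells, 2500/well, were preincubated 5 hr at 37 C, then treated with compounds for 24 hr at 37 C in complete medium. Intracellular ATP was read by CellTiter-Glo luminescence; AC50 from Hill-equation fits of concentration-response data.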

[8] = Cell Viability - LYMP2-015 (AID 971); note: nearly all actives have a fitted effect of over 55% in size
Outline: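 Human lymphoblastoid cells (2500/well) in complete medium were preincubated 5 hr at 37 C, then compound-treated 24 hr at 37 C. Intracellular ATP was read by CellTiter-Glo luminescence after 30 min at room temperature; AC50 came from Hill-equation concentration-response fits.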

[9] = Cell Viability - LYMP2-017 (AID 972); note: series mostly up to about 92 µM; nearly all actives have a fitted effect of over 55% in size
Outline: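 Human lymphoblastoid cells (2500/well) were seeded in complete medium, held 5 hr at 37 C, then exposed to compounds for 24 hr at 37 C. Intracellular ATP was read by CellTiter-Glo luminescence after 30 min at room temperature, with AC50 values from Hill-equation fits.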

[10] = Cell Viability - LYMP2-019 (AID 973); note: nearly all actives have a fitted effect of over 55% in size
Outline: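 Human lymphoblastoid cells were seeded at 2500 cells/well, preincubated 5 hr at 37 C, then exposed to compounds for 24 hr at 37 C in complete medium. Intracellular ATP was measured by CellTiter-Glo luminescence; AC50 from Hill fits.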

| SMILES | Potency [1] | outcome [2] | outcome [3] | outcome [4] | outcome [5] | outcome [6] | outcome [7] | outcome [8] | outcome [9] | outcome [10] |
| --- | --- | --- | --- | --- | --- | --- | --- | --- | --- | --- |
| O=c1[nH]cnc2[nH]ncc12 | inactive | inactive | inactive | inactive | inactive | inactive | inactive | inactive | inactive | inactive |
| NS(=O)(=O)c1cc2c(cc1Cl)NC=NS2(=O)=O | inactive | inactive | inactive | inactive | inactive | inactive | inactive | inactive | inactive | inactive |
| Cn1cnc([N+](=O)[O-])c1Sc1ncnc2nc[nH]c12 | 2510 nM (active) | – | – | – | – | – | – | – | – | – |
| CCCC(CCC)C(=O)O | inactive | inactive | inactive | inactive | inactive | inactive | inactive | inactive | inactive | inactive |
| NC(N)=NC(=O)c1nc(Cl)c(N)nc1N | inactive | inactive | inactive | inactive | inactive | inactive | inactive | inactive | inactive | inactive |
| CC(=O)Oc1ccccc1C(=O)O | inactive | inactive | inactive | inactive | inactive | inactive | inactive | inactive | inactive | inactive |
| NC(=O)c1cnccn1 | inactive | inactive | – | inactive | inactive | inactive | inactive | inactive | inactive | inactive |
